Test [1] deals with Bile acid receptor (Homo sapiens) (UniProt Q96RI1). The experiment in a line: qHTS assay for small molecule agonists of farnesoid X receptor signaling (AID 588527).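 Further: series mostly up to about 77 µM; 0% = vehicle basal and 100% = reference agonist.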 The conditions noted are these: HEK293T FXR-UAS-bla, beta-lactamase ratio, 16 h; activation: stronger effect = higher value. Put shortly: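 FXR-UAS-bla HEK293T cells (10% dialyzed FBS) preincubated 5-7 h at 37 C, then compounds at up to 92 uM for 16 h at 37 C. CCF4 beta-lactamase read-out after 2 h RT. Normalized to chenodeoxycholic acid (100 uM) and DMSO; Hill fit gave EC50 and efficacy.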
A general note: Quantitative high-throughput screening tests each substance at several concentrations.

Test [2] deals with Glucocorticoid receptor (Homo sapiens) (UniProt P04150). The experiment in a line: qHTS assay for small molecule agonists of glucocorticoid receptor signaling (AID 588532; active means well fitted curve in the direction sought with a large enough effect in the signal ratio, with a control signal flat; the % refers to the signal ratio;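 further: 100% = dexamethasone at 0.1 µM and 0% = DMSO only wells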). The conditions noted are these: HeLa MMTV-bla, beta-lactamase ratio, agonist, 18 h; activation: stronger effect = higher value, percent of dexamethasone control, DMSO zero. The essentials:
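Cells were plated and rested 3-5 h at 37 C, compounds were added in titration and incubated 18 h, then CCF4 substrate was loaded for 2 h at RT before reading blue/green fluorescence. EC50 came from Hill-equation fitting.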

Test [3] in a line: qHTS assay for small molecule agonists of retinoid X receptor alpha signaling (AID 588544). As to conditions: HEK293T RXRa-UAS-bla, beta-lactamase reporter, 18 h; 530 nm emission.
Test [4] in a line: qHTS assay for small molecule agonists of the antioxidant response element (ARE) signaling pathway (AID 651741; active means well fitted activation curve with a large enough effect in the signal ratio; the % refers to the signal ratio; further: potency means the concentration at half of the fitted maximal effect; on activation: % of control where 0% means no effect). The essentials:
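HepG2 ARE-bla cells plated at 2,000 cells/well and incubated 5 h at 37 C/5% CO2 received 23 nL compound in DMSO. After 16 h at 37 C, LiveBLAzer B/G FRET substrate was applied for 2 h at room temperature and fluorescence read.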

Test [5] has as its target Bile acid receptor (Homo sapiens) (UniProt Q96RI1). The test can be described thus: qHTS assay for small molecule antagonists of farnesoid X receptor signaling (AID 588526). Further: potency means the concentration at half of the fitted maximal effect. Put shortly: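 Antagonist mode: titrated compounds tested against chenodeoxycholic acid stimulation (normalized to 50 uM CDCA and DMSO) in GeneBLAzer HEK293T cells for 16 h. Beta-lactamase read by CCF4 fluorescence; IC50 from Hill fits.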

For test [6], the target named is Vitamin D3 receptor (Homo sapiens) (UniProt P11473). The test can be described thus: qHTS assay for small molecule agonists of vitamin D receptor signaling (AID 588543).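 Further: 0% = DMSO basal and 100% = reference agonist control.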 Put shortly: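 Agonist-mode beta-lactamase reporter: HEK293T VDR-UAS-bla cells in charcoal-stripped 2% FBS, compound series 16 h 37 C, CCF4 2 h RT. EC50 from Hill fit, scaled against DMSO and 50 nM calcitriol control.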

The target of test [7] is Peroxisome proliferator-activated receptor gamma (Homo sapiens) (UniProt P37231). The experiment in a line: qHTS assay for small molecule antagonists of peroxisome proliferator-activated receptor gamma signaling (AID 588537; active means well fitted inhibition curve with a large enough effect in the signal ratio, with a control signal flat, not every such curve was filed as active; the % refers to the signal ratio;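 further: reporter cells co-stimulated with 50 nM rosiglitazone agonist during compound treatment; % of control where 0% means no effect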). The essentials: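 Step one: plate 3000 HEK293 UAS-bla cells per well in medium with 1% stripped serum and hold 6-6.5 h at 37 C. Step two: add compound and 50 nM agonist for 16 h. Step three: CCF4 loading, fluorescence read.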

Test [8] can be described thus: qHTS assay for small molecule activators of the human pregnane X receptor (PXR) signaling pathway (AID 720659; call rule not given here; further: 0% is about no effect).
In test [9] the target is Peroxisome proliferator-activated receptor gamma (Homo sapiens) (UniProt P37231). The experiment in a line: qHTS assay for small molecule agonists of peroxisome proliferator-activated receptor gamma signaling (AID 588536; active means well fitted curve in the direction sought with a large enough effect in the signal ratio, with a control signal flat, not every such curve was filed as active; the % refers to the signal ratio;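 further: 0% = DMSO basal wells and 100% = rosiglitazone at 2 µM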). Put shortly:
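GeneBLAzer PPAR-gamma-UAS-bla HEK293 cells in 1% charcoal/dextran-treated FBS medium were treated 16 h at 37 C with compounds. Beta-lactamase activity was read by CCF4 ratio (460/530 nm). Response was normalized to 2 uM rosiglitazone (100%) and DMSO, then Hill-fitted for EC50 and efficacy.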

For test [10], the target named is Androgen receptor (Homo sapiens) (UniProt P10275). The experiment in a line: qHTS assay for small molecule agonists of androgen receptor signaling (AID 588515; active means well fitted curve in the direction sought with a large enough effect in the signal ratio, with a control signal flat; the % refers to the signal ratio; further: on the % scale 0 is the no-effect control and ±100 the full control effect). As to conditions: AR-UAS-bla HEK293, beta-lactamase ratio, agonist 16 h; stronger effect = higher value. Put shortly:
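EC50 and efficacy came from Hill fits of titrations (up to 92 uM) normalized to 30 nM R1881 as 100% and DMSO as 0%. Compound exposure was 16 h at 37 C on AR-UAS-bla HEK293 cells, with a 405/460/530 nm CCF4 fluorescence read.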

“And” between values parts separate entries of the source, which are not always exact repeats. Equal entries are not always repeated. Records with an inconclusive call do not appear. The source made the active and inactive calls. Unless noted, the call rests on the fitted dose curve.

Chain of Bile acid receptor (Homo sapiens) (Q96RI1 whole entry, looked up): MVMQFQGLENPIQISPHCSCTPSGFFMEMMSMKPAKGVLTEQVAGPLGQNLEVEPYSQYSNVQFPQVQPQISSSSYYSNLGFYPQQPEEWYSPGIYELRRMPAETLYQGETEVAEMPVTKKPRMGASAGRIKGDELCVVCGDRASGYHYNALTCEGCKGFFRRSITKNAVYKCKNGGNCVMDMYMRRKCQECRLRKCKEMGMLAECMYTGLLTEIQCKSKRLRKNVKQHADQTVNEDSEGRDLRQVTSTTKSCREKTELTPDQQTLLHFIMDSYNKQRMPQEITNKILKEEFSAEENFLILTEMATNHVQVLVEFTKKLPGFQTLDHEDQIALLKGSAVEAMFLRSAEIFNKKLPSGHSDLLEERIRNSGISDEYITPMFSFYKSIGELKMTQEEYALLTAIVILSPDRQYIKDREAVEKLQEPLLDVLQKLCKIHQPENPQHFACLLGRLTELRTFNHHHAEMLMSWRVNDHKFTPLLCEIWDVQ
Chain of Peroxisome proliferator-activated receptor gamma (Homo sapiens) (P37231 whole entry, looked up): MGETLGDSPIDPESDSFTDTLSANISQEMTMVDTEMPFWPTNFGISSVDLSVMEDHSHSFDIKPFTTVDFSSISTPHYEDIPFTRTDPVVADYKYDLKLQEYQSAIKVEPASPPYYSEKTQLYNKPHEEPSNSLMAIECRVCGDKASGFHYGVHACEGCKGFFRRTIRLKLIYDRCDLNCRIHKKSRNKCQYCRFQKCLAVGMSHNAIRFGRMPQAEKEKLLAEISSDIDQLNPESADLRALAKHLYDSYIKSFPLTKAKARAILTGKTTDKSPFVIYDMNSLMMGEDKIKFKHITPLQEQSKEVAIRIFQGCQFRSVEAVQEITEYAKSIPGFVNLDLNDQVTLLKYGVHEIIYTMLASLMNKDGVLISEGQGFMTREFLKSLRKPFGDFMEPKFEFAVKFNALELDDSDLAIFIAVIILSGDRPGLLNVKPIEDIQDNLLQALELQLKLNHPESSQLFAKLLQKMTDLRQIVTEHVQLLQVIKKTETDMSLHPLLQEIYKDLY
Chain of Glucocorticoid receptor (Homo sapiens) (P04150 whole entry, looked up): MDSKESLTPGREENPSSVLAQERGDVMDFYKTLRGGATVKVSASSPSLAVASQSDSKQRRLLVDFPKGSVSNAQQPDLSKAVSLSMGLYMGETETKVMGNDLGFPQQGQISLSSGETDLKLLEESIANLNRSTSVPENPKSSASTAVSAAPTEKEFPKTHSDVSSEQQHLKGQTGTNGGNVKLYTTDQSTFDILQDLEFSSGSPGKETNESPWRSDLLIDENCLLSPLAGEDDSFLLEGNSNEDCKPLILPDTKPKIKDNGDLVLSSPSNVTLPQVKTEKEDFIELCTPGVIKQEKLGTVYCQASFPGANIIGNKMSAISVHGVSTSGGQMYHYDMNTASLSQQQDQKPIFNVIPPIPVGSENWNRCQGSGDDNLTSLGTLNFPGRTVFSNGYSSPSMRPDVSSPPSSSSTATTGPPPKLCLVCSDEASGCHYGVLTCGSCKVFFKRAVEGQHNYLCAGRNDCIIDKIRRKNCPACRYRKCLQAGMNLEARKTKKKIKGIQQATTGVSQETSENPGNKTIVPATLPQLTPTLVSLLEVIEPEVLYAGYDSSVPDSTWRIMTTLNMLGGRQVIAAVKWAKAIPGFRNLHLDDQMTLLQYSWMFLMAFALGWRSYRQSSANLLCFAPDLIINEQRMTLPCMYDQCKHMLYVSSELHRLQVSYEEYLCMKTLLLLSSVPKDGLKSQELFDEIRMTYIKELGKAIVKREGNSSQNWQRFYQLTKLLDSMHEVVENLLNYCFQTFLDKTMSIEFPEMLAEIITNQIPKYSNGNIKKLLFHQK
Chain of Vitamin D3 receptor (Homo sapiens) (P11473 whole entry, looked up): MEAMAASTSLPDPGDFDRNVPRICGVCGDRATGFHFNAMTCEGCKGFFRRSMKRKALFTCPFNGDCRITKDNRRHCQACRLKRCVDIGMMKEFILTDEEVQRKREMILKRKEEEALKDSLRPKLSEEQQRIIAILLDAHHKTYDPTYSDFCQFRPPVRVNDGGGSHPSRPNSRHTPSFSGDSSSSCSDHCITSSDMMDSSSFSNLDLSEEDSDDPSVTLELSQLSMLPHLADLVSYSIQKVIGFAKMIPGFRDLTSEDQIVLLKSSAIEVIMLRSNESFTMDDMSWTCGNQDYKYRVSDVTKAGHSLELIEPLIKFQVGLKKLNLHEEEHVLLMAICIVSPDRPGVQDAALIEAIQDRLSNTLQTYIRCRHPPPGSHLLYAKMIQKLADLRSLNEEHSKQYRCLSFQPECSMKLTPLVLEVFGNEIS
Chain of Androgen receptor (Homo sapiens) (P10275 whole entry, looked up): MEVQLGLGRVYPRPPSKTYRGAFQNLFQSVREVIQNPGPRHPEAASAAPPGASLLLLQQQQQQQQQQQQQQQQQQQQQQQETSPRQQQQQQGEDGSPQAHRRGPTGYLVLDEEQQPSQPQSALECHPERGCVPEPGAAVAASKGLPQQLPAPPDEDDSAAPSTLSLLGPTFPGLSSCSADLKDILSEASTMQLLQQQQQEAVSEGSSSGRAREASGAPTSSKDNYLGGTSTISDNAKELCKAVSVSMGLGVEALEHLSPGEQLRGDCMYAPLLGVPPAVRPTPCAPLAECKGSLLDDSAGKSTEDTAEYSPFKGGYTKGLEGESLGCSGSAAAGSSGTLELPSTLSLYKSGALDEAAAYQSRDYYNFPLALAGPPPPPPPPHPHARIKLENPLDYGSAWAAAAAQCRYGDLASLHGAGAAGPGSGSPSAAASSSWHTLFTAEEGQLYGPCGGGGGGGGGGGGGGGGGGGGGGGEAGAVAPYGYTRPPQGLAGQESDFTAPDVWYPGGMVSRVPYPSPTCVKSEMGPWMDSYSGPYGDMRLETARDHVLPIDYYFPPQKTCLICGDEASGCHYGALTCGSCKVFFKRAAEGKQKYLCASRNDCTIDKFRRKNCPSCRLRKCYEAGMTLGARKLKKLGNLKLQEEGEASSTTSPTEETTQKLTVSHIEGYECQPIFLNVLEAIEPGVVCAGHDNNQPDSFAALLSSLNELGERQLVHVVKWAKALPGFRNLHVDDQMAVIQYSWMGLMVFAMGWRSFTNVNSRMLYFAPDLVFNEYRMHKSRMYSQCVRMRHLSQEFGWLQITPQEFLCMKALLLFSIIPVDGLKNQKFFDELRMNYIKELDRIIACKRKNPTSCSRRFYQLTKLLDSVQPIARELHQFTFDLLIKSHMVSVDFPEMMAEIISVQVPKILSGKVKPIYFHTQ

For `COC(=O)/C=C(\C)OP(=O)(OC)OC`, the activation in [1] is 7.79% (inactive); in test [2], -1.06% (inactive). For the same molecule, the max response in test [3] is -22.9%. In addition, the Potency entry in test [4] was “inactive”.
For `CC(C)(C)[C@@H](O)/C(=C\c1ccc(Cl)cc1Cl)n1cncn1`, the Potency in [5] is 44.7 µM (active); in test [4] it was 68.6 µM (active). The activation in [1] was 0.6% (inactive); in [2], -11.9% (inactive). For the same molecule, the outcome in test [6] was inactive.
Regarding `CC(C)OC(=O)C(O)(c1ccc(Br)cc1)c1ccc(Br)cc1`, the figures for the activation in [1] and in [2] were 5.65% (inactive) and -15% (inactive), respectively. For the same molecule, the molecule was called inactive in test [6].
As to `O=C(O)C(F)(F)C(F)(F)C(F)(F)C(F)(F)C(F)(F)C(F)(F)C(F)(F)C(F)(F)F`, the Potency result in test [5] and in [7] was “inactive” in each case. Besides, in test [1], the activation is 3.01% (inactive) and 1.7% (inactive). In addition, the call in test [6] and in test [8] was inactive. In addition, the max response in [3] is 1.6% and -25.9%. In addition, in test [4], the Potency is 24.3 µM (active).
Turning to `Brc1ccc(Oc2ccccc2)cc1`, the activation in test [2] is 1.51% (inactive). The Potency result in [9] and in [7] was “inactive” each time. Also, the outcome in test [6] and in [8] was inactive. The max response in test [3] is -12.9%.
In the case of `CC(C)N(C(=O)COc1nnc(C(F)(F)F)s1)c1ccc(F)cc1`, the Potency entry in [5] and in test [9] was “inactive” throughout. The activation in test [1] was 0.828% (inactive); in test [2], 1.07% (inactive). The Potency in [4] is 48.6 µM (active).
In the case of `O=C(Nc1ccccc1)Nc1cnns1`, the Potency result in test [5] was “inactive”. Besides, the molecule was called inactive in test [6].
For the molecule `Clc1ccc(-c2cc(Cl)c(Cl)cc2Cl)cc1Cl`, the results for the activation in test [10], in test [1] and in test [2] were -4.76% (inactive), 4.78% (inactive) and -2.9% (inactive), respectively. The Potency result in test [9] and in test [7] was “inactive” throughout. Also, the call in test [8] was inactive.
Regarding `CCC(C)(NC(=O)c1cc(Cl)c(C)c(Cl)c1)C(=O)CCl` (stereo unspecified), the Potency result in test [5] and in test [9] was “inactive” in each case. Moreover, the activation in [1] is -3.52% (inactive); in test [2] it was -7.44% (inactive).
Consider `CC(C)C1(C)N=C(c2ncccc2C(=O)O)NC1=O` (stereo unspecified), for which the Potency result in [5], in [9] and in test [7] was “inactive” throughout. Further, the activation in test [2] was 0.632% (inactive). The outcome in test [6] and in [8] was inactive. The max response in test [3] was -12.1%.
Consider `CC1(C)C(C(=O)OC(C#N)c2cccc(Oc3ccccc3)c2)C1(C)C` (stereo unspecified), for which, in [1], the activation was 5.5% (inactive). The molecule was called inactive in test [6]. Besides, the max response in [3] is -5.14%.
On to `CCOc1nc(F)cc2nc(S(=O)(=O)Nc3c(Cl)cccc3Cl)nn12`, for which the Potency result in [5] and in [7] was “inactive” in each case. For the same molecule, in test [1], the activation was -0.748% (inactive). Besides, the result in [8] was inactive.
Consider `CCSC(=O)N(CC)C1CCCCC1`, for which the Potency entry in test [5] and in test [7] was “inactive” in each case. The figures for the activation in test [1] and in [2] were -3.64% (inactive) and -1.4% (inactive), respectively. In addition, the molecule was called inactive in test [6] and in test [8]. The max response in test [3] was -3.68%.
Turning to `CCCCOCCOC(C)=O`, the Potency entry in test [5], in test [9] and in test [7] was “inactive” in each case. For the same molecule, the results for the activation in test [1] and in test [2] were 1.59% (inactive) and -12.9% (inactive), respectively. For the same molecule, the call in [6] and in [8] was inactive. In addition, in test [3], the max response was -13.2%.
`CCCCOCN(C(=O)CCl)c1c(CC)cccc1CC`: in test [5], the Potency entry is “inactive”. In addition, the activation is -0.328% (inactive) in [1] and -1.18% (inactive) in test [2]. For the same molecule, the molecule was classed as inactive in test [6]. Moreover, in test [4], the Potency was 24.3 µM (active).
